Assays:
Test in all cases: log2 ratio of Biotin-Ahx-Ub-VS probe labelling (fragment/DMSO); higher = less target engagement (more negative = stronger competition), active = hit call of the paper (q ≤ 0.05, log2 ratio ≤ -1)
Conditions in all cases: compound concentration: 200 uM; treatment time: 3 h
OTUD6B = target: T1, OTUD6B (UniProt Q8N6M0)
T1 sequence (whole entry): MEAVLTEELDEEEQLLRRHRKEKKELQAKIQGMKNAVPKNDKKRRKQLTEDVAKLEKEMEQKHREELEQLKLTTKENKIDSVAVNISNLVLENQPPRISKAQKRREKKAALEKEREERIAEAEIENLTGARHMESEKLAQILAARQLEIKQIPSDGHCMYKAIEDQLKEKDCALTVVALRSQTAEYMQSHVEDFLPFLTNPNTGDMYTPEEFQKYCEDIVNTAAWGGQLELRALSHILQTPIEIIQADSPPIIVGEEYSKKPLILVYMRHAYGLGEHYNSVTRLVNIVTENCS
How it was run: (§1)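 Fragment (200 µM) or vehicle was incubated for 3 h with triplicate HEK293T lysate samples of 495 µg, which were then treated with Biotin-Ahx-Ub-VS at 0.5 µM final for 1 h. Labelled DUBs were enriched on NeutrAvidin, digested with LysC and trypsin, and analysed by diaPASEF LC-MS/MS. Values are average log2 fragment/vehicle ratios from an unpaired t-test on global-median-normalised Spectronaut label-free quantities, using proteins with ≥2 unique peptides.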

OTUD7B = target: T2, OTUD7B (UniProt Q6GQQ9)
T2 sequence (whole entry): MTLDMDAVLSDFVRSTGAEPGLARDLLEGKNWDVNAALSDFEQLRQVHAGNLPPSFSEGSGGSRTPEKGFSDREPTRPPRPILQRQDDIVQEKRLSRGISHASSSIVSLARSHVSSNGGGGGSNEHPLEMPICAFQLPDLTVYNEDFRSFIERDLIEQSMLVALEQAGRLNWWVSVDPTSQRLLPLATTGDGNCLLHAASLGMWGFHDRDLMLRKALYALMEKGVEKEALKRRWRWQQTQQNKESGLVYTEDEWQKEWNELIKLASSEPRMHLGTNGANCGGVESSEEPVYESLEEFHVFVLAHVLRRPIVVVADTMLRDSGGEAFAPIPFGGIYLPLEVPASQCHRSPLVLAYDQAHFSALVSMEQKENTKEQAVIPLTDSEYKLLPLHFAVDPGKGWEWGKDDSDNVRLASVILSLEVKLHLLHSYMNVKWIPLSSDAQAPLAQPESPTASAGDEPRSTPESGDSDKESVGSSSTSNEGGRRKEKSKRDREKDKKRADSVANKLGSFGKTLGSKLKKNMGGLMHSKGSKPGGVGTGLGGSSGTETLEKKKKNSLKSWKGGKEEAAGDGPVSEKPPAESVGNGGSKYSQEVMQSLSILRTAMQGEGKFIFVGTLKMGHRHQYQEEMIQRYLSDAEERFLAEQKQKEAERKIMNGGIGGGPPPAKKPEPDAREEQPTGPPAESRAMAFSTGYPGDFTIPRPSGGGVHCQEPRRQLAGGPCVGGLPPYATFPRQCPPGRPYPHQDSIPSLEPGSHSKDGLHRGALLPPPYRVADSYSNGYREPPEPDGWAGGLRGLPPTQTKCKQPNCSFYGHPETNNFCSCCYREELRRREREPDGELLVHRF
How it was run: as §1

PRPF8 = PRPF8 (UniProt Q6P2Q9)
How it was run: as §1

PSMD7 = target: T3, PSMD7 (UniProt P51665)
T3 sequence (whole entry): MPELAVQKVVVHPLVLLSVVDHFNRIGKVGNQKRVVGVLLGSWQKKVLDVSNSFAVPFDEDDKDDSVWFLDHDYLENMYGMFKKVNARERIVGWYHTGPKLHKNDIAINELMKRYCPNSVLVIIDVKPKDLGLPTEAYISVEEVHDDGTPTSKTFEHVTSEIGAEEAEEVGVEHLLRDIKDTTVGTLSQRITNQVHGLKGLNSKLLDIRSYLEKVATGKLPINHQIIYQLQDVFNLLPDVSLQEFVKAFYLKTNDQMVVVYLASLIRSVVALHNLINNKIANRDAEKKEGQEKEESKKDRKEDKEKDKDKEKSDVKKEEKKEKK
How it was run: as §1

UCHL1 = UCHL1 (UniProt P09936)
How it was run: as §1

UCHL3 = target: T4, UCHL3 (UniProt P15374)
T4 sequence (whole entry): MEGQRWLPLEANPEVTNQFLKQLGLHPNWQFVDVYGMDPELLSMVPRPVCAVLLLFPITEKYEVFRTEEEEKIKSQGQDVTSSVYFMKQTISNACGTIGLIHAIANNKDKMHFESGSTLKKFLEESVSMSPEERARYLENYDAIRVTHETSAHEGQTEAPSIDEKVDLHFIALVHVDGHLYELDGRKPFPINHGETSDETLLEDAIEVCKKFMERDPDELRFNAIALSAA
How it was run: as §1

UCHL5 = target: T5, UCHL5 (UniProt Q9Y5K5)
T5 sequence (whole entry): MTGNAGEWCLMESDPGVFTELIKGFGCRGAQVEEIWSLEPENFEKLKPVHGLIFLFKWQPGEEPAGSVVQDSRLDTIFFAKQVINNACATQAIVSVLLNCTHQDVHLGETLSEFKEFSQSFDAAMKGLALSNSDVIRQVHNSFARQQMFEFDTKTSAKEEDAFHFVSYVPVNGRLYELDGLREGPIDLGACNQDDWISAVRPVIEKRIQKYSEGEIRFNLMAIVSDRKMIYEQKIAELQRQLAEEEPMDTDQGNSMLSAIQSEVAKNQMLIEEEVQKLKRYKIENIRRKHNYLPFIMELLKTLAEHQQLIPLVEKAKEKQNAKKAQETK
How it was run: as §1

USP10 = USP10 (UniProt Q14694)
How it was run: as §1

USP15 = target: T6, USP15 (UniProt Q9Y4E8)
T6 sequence (whole entry): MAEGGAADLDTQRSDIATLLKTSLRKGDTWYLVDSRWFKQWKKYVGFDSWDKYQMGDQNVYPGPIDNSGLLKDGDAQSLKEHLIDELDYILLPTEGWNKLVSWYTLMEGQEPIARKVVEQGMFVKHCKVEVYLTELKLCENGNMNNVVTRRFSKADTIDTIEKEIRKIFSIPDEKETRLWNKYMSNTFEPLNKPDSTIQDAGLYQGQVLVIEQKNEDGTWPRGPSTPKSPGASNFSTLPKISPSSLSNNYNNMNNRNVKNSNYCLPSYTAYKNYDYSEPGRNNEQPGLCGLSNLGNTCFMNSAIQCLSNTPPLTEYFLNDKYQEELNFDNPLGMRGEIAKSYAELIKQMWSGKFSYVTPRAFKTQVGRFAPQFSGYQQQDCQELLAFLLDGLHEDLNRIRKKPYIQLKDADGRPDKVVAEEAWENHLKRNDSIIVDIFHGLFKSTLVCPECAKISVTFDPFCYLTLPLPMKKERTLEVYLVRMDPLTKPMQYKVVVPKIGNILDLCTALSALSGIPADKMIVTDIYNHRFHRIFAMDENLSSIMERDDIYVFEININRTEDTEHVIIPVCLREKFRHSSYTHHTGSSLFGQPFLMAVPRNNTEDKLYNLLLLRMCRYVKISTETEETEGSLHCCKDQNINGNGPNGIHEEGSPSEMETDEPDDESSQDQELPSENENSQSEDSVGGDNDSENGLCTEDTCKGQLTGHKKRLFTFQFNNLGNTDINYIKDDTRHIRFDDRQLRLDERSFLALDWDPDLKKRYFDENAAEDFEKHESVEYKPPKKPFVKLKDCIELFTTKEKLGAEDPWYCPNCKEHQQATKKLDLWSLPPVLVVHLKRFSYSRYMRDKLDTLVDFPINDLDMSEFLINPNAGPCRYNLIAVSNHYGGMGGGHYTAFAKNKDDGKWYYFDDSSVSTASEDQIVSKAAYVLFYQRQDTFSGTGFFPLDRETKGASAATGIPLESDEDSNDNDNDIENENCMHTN
How it was run: as §1

USP16 = USP16 (UniProt Q9Y5T5)
How it was run: as §1

Measured: log2 ratio of Biotin-Ahx-Ub-VS probe labelling

USP10, sequence (Q14694 whole entry): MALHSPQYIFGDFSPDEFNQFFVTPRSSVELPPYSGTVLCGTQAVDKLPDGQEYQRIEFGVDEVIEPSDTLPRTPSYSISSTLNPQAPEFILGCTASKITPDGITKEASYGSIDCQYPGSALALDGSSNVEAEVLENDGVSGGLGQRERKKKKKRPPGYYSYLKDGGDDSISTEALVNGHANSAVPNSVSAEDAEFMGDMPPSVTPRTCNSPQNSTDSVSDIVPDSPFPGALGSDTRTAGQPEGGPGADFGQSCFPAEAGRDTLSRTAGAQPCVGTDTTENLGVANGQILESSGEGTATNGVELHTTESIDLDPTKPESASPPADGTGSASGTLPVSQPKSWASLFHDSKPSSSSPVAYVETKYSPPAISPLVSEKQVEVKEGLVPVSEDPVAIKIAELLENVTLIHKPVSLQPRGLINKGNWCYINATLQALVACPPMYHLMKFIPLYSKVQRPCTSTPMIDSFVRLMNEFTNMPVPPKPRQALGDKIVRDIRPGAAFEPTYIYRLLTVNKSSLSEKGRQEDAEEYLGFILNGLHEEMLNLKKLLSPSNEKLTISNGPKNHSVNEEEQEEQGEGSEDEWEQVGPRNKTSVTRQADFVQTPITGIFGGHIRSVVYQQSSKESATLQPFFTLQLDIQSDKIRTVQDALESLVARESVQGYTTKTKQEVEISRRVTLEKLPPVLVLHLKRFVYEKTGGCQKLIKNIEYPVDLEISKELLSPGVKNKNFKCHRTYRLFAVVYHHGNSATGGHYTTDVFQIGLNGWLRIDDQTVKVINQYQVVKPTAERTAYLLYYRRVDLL
USP16, sequence (Q9Y5T5 whole entry, looked up): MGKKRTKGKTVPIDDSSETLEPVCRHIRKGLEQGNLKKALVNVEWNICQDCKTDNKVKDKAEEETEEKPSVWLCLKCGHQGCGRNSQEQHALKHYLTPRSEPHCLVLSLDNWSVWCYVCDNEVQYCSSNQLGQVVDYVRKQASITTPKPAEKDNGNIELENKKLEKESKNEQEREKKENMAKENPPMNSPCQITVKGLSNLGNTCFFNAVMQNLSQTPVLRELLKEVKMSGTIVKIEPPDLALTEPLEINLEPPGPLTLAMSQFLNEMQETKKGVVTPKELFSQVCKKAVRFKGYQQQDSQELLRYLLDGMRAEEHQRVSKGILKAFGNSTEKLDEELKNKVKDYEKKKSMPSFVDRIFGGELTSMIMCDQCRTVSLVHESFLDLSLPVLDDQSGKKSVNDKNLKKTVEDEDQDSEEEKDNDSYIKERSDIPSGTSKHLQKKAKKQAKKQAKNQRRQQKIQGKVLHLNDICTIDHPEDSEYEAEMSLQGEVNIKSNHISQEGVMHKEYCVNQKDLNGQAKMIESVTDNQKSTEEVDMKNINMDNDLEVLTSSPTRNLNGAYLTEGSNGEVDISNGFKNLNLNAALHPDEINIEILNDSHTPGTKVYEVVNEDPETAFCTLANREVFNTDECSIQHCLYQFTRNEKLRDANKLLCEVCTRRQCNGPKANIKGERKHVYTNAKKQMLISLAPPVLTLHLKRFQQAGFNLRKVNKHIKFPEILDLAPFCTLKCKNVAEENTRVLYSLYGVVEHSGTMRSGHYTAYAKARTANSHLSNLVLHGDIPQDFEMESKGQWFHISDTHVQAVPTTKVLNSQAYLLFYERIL
UCHL1, sequence (P09936 whole entry, looked up): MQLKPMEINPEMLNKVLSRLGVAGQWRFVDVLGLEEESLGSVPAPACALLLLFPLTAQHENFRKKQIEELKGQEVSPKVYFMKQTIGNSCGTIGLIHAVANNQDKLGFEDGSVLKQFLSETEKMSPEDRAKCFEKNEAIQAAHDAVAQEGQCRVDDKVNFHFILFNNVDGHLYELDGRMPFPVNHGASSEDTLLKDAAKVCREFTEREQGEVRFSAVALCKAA

Cc1n[nH]c(=O)c2c(NC(=O)CCl)oc(C)c12
inactive: OTUD6B 0.111 | OTUD7B -0.365 | PRPF8 0.175 | PSMD7 0.0225 | UCHL1 -0.344 | UCHL3 0.303 | UCHL5 -0.0452 | USP10 -0.0909 | USP15 -0.014 | USP16 -0.0991
